# Laboratory results as given in PubChem BioAssay AID488789 (Broad Institute, 2010).
# Potency and affinity values are given separately. Results filed as inconclusive are left out. Unmarked numbers belong to inactive results.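 How the source made its calls: active means samples whose fitted half-maximal inhibition concentration is no more than ten times the top valid dose tested; inconclusive means flat response between -70 and -30, or invalid curve fit; inactive means flat within 30 of zero, potency above limit, or signal rising.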
# Target: Trypsin (Sus scrofa) (UniProt P00761)
# Test: trypsin protease activity blockade – biochemical, quenched peptide fluorescence, cherry-pick, selectivity assay for Rce1 protease inhibitor project, dose response (AID 488789)
# Conditions: porcine trypsin, quenched peptide cleavage fluorescence; series mostly up to 10 µM; activity change, negative = inhibition: at the top concentration
# Sequence of Trypsin (Sus scrofa) (P00761 whole entry, looked up): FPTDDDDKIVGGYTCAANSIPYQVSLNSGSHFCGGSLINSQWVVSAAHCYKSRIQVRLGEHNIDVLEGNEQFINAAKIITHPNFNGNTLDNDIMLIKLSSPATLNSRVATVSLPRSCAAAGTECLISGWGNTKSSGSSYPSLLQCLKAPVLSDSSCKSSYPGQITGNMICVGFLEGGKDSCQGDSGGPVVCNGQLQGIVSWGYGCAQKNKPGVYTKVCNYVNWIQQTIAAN
row,SMILES,"activity change, negative = inhibition [%]"
1,O=[N+]([O-])c1cc(S(=O)(=O)N2CCCC2)ccc1NN=C1CCCCC1,6.92
2,O=C(COc1ncnc2cc([N+](=O)[O-])ccc12)NC(=O)NC1CCCCC1,2.26
3,O=C(CN1CCC(NC(=O)c2ccc(Br)cc2)CC1)NCc1cccs1,5.08
4,CN(C)CCN(C(=O)c1ccc2ccccc2c1)c1nc2ccc(F)cc2s1,2.44
5,Cc1cc(C(=O)N/N=C/c2c3ccccc3cc3ccccc23)n[nH]1,9.63
6,O=C(CC1(O)C(=O)N(C/C=C/c2ccccc2)c2ccccc21)c1ccccn1 (configuration not stated),5.45
7,CC(NC(=O)/C(C#N)=C/c1ccc(Cl)c([N+](=O)[O-])c1)c1ccccc1 (configuration not stated),1.97
8,CS(=O)(=O)c1ccc(C(=O)OCC(=O)N(CCc2ccccc2)Cc2ccccc2)cc1,15.7
9,CC(Cc1cccs1)NC(=O)Nc1ccc([N+](=O)[O-])cc1 (configuration not stated),13.2
10,COc1ccc(OC)c(Cc2nnc(CCC(=O)N3CCN(C4CCCC4)CC3)o2)c1,-6.54
11,COc1cccc(/C=N/NC(=O)c2nnn(-c3nonc3N)c2C(C)C)c1OCc1ccc(F)cc1,5.63
12,Cc1c(Cl)c([N+](=O)[O-])nn1CC(=O)N1CCCc2ccccc21,3.75
13,O=C(CCCn1c(=O)[nH]c2ccc(Br)cc2c1=O)NCc1ccc(Cl)cc1,-3.19
14,CCN1CCN(CC(O)COc2ccc3c(C)cc(=O)oc3c2)CC1 (configuration not stated),11.8
15,COc1ccc(NS(=O)(=O)c2c(C)cc(C)cc2C)cc1,3.93
16,CCN(CC)CCN(C(=O)c1cc2ccccc2cc1OC)c1nc2ccc(F)cc2s1,-2.96
17,N=c1c(C(=O)NCc2ccc(F)cc2)cc2c(=O)n3ccccc3nc2n1Cc1cccnc1,37.3
18,O=C(Cn1c2ccccc2c(=O)c2ccccc21)Nc1ccccc1F,-4.99
19,Nc1nonc1-n1nnc(C(=O)N/N=C/c2cccc(Cl)c2)c1CSc1ccc(Cl)cc1,7.37

row,SMILES,"activity change, negative = inhibition [%]"
1,CCC(=O)Nc1cccc(NC(=S)NC(=O)c2cccs2)c1,7.96
2,Cc1cc2cc(C#N)c(NCCNC(=S)NCCCN3CCOCC3)nc2cc1C,-4.36
3,CC(=O)c1c(C)[nH]c(C(=O)OCc2ccc(Br)cc2)c1C,3.12
4,Cc1cc(C)n(-c2nc3ccccc3c(=O)n2OCC(=O)N(C)C)n1,-8.54
5,CCCCN(CC)CCNC(=O)c1cc2c(-c3ccc(Cl)cc3)nn(C)c2s1,66.6
6,Cc1cc(C(=O)N[C@H](c2ccccc2)[C@@]2(C)C[C@@H]2[C@@H](C)C(=O)Nc2ccc3ccccc3c2)n(C)n1,15.2
7,CN1c2ccc(C=O)c3c(C=O)ccc(c23)N(C)C1(C)C,7.96
8,CC(C)C(NC(=O)c1ccco1)C(=O)NCC(c1ccco1)N1CCCCC1 (configuration not stated),7.33
9,COC(C/C=C/[C@@H](O)[C@H](C)OCc1ccccc1)OC,23
10,FC(F)(F)c1cc(Oc2ccccc2)ncc1-c1nnc(-c2ccccc2Cl)o1,16
11,CC(=O)N1c2ccc([N+](=O)[O-])cc2NC(=O)CC1C (configuration not stated),3.92
12,NC(=O)[C@@H]1CC2(CC(c3cccc(NC(=O)CC(c4ccccc4)c4ccccc4)c3)=NO2)CN1C(=O)c1ccc(Cl)cc1 (some centres not stated),9
13,CCCCn1c(=O)[nH]c(=O)c2c1nc(-c1ccc(OC)c(Br)c1)n2CC(C)C,11.2
14,O=C(Nc1ncccn1)c1ccc([N+](=O)[O-])cc1,4.42
15,COc1cc(-c2nc3ccccn3c2/N=C/c2cccc(OC)c2O)ccc1O,1.16
16,COc1cccc2sc3ccc(C#CC4(O)CCCCC4)cc3c(=O)c12,6.34
17,O=C(Nc1ccc(S(=O)(=O)Nc2ccccc2)cc1)C1COc2ccccc2O1 (configuration not stated),0.348
18,CCCn1c(O)c(N=NC(=O)CNC(=O)Cc2ccc(OC)cc2)c2ccccc21,13.3
